Bioassay records from PubChem BioAssay.
GSTO1 inh: GSTO1 inhibition, counter-screen for RBBP9 inhibitors | P78417 | recombinant GSTO1, activity-based probe fluorescence polarization | inhibition, % at 5.96 µM | 300,000 compounds, 1.1% hits | AID 1974;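 active = inhibition above the campaign mean inhibition plus 3 SD, cut at about 35% in these data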;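 also: 0% = GSTO1-1 with DMSO and 100% = wells lacking GSTO1-1 enzyme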
Fam108B inh: blocks mouse Fam108B hydrolase in RBBP9 counter-screen | recombinant Fam108B, FP-Rh probe fluorescence polarization | inhibition, % at 9.51 µM | 300,000 compounds, 0.33% hits;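 active = inhibition above the screen mean inhibition plus 3 SD, computed separately per campaign, cut at about 18% in these data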;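 also: inhibitors lower polarization as less probe binds the enzyme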
LYPLA2 counter: counter-screen for PME1 inhibitors: inhibitors of human LYPLA2. inhibition, % at 5.9 µM. O95372. 320,000 compounds, 0.38% hits. recombinant LYPLA2, FP-Rh probe fluorescence polarization;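 active = inhibition above the screen-wide mean plus 3 SD, limit set per campaign, cut at about 26% in these data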;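 also: 0% = LYPLA2 with DMSO and 100% = wells lacking LYPLA2 enzyme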
LYPLA1 inh: LYPLA1 (human) inhibition in PME1 counter-screen | O75608 | recombinant LYPLA1, FP-Rh probe fluorescence polarization | inhibition, % at 5.9 µM | 320,000 compounds, 0.16% hits | AID 2174;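 active = inhibition above the mean of all tested compounds plus 3 SD, set per campaign, cut at about 14% in these data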;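 also: inhibitors block serine hydrolase probe labeling of LYPLA1 so polarization falls; 0% = enzyme with DMSO and 100% = wells lacking LYPLA1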
PAD4 inh: PAD4 (human) enzyme inhibition. Q9UM07. 330,000 compounds, 0.41% hits. inhibition, % at 6.36 µM. recombinant PAD4, RCA probe fluorescence polarization. AID 485272;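 active = percent inhibition above a cutoff equal to the mean of all tested compounds plus 3 SD, cut at about 15% in these data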;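 also: 0% = PAD4 with RCA probe and DMSO and 100% = probe without PAD4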
Target sequence (Q9UM07 whole entry, looked up): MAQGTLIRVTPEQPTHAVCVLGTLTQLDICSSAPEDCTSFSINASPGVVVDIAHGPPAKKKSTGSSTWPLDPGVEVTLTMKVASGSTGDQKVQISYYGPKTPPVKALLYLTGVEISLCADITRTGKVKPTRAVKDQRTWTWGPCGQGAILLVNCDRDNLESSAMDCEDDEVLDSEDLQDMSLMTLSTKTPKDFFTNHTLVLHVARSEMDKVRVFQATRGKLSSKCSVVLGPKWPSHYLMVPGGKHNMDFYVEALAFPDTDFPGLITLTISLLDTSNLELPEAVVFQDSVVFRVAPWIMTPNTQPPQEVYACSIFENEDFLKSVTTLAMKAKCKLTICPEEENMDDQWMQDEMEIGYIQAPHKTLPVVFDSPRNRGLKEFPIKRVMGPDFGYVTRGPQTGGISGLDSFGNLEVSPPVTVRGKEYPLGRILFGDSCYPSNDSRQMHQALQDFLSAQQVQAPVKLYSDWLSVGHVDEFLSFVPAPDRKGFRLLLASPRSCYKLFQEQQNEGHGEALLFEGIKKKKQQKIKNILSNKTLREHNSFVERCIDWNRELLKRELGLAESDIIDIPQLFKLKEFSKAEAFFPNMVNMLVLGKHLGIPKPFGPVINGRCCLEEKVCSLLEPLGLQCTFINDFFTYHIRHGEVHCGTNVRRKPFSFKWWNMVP
PME-1 inh: blocks human protein phosphatase methylesterase 1. inhibition, % at 5.9 µM. AID 2130. Q9Y570. recombinant PME-1, FP-Rh probe fluorescence polarization. 320,000 compounds, 0.53% hits;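 active = inhibition above the campaign mean of all compounds plus 3 SD, cut at about 26% in these data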;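 also: competitive labeling of PME-1 active site by serine hydrolase directed probe; 0% = PME-1 with DMSO and 100% = wells lacking PME-1 enzyme; inhibitors block probe labeling so polarization falls and inhibition rises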
GSTO1 inh conf: confirmation of human GSTO1 inhibitors; shares compounds with GSTO1 inh; inhibition, % at 5.96 µM; recombinant GSTO1, probe fluorescence polarization; AID 2176; 2,400 compounds, 54% hits;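 active = inhibition above the primary screen's cutoff, its mean inhibition plus 3 SD, cut at about 35% in these data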;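 also: loss of polarization as inhibitors block binding of rhodamine sulfonate ester activity probe; 0% = GSTO1 with DMSO and 100% = wells lacking GSTO1 enzyme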
GSTO1 recomb ABPP: blocks recombinant human glutathione S-transferase omega 1; shares compounds with GSTO1 inh; recombinant GSTO1, gel ABPP SE-Rh probe fluorescence; inhibition, % at 1 µM; 130 compounds, 30% hits; AID 463110;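 active = inhibition of the enzyme GSTO1 above about 75%, limit read from the data; inactive = inhibition below that limit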
Starred values were filed as active, the others as inactive; · = not tested or not shown. Rows were chosen to be rich in hits. Some 1.7% of all compounds tested hit in one or more screens of this group.

SMILES	GSTO1 inh	Fam108B inh	LYPLA2 counter	LYPLA1 inh	PAD4 inh	PME-1 inh	GSTO1 inh conf	others
O=c1[nH]c2ccc(Br)cc2c(-c2ccccc2)c1CN1CCOCC1	63.7*	-0.3	-4.8	-0.7	5.4	0.7	1.6
O=c1cc(CCl)nc2sc3ccccc3n12	89.3*	-3.9	-0.6	-4.1	1.5	6.4	100.1*	GSTO1 recomb ABPP=87.0*
c1ccc2c(c1)nc(-c1ccncc1)n1nnnc21	-4.0	-3.7	3.3	1.7	1.1	1.0	·
Cc1ccc(-n2nc3ccc(N)cc3n2)cc1Cl	44.4*	-0.5	-9.3	-1.0	2.6	9.9	8.0
CCN(CC)c1ccc2c(O)cc(=O)oc2c1	53.6*	6.4	3.7	-1.3	4.0	-2.4	8.7
O=C1C=C(Nc2ccccc2)C(=O)c2ccccc21	32.1	2.9	6.6	-0.3	-12.4	7.0	·
OCCNC(=S)Nc1ccc(Cl)c(Cl)c1	4.2	0.9	1.9	-2.2	2.0	-5.5	·
COC(=O)c1ccc(Sc2ccc(C)cc2)c(N)c1	-2.1	3.7	2.3	0.4	1.5	2.0	·
CCOCCCNC1=C(Cl)C(=O)c2ccccc2C1=O	64.7*	1.9	3.4	1.3	-13.1	7.2	24.8
Cc1ccc(-n2nc(C)c3c2OC(N)=C(C#N)C3c2ccc(C)o2)cc1 (centres undefined)	47.8*	3.1	1.1	0.2	-10.7	3.5	11.5
O=C(CCl)Nc1cccc(-c2cnc3ccccc3n2)c1	69.0*	-12.3	7.2	1.7	2.7	-2.0	94.2*
Cc1ccc(NC(=O)CCc2nc3sc4c(c3c(=O)[nH]2)CCCC4)c(Br)c1	5.8	-0.4	-5.3	-4.2	-0.4	-9.9	·
CC(=O)OCCCN1C(=O)c2ccc(Br)cc2C1=O	6.5	0.2	10.7	1.5	-5.9	0.7	·
Cc1cc(=O)oc2cc(NC(=O)c3cccc(S(=O)(=O)N(C)C)c3)ccc12	-1.5	-7.9	-0.2	-0.5	-0.6	-2.5	·
COc1ccc(CNC(=O)c2ccc(CS(=O)(=O)c3ccc(Br)cc3)o2)cc1	5.7	5.1	1.1	3.1	-0.1	5.9	·
O=C(Nc1cccnc1Cl)c1cc(-c2ccc(Br)cc2)on1	7.6	0.4	2.4	2.0	0.1	-0.5	·
Cc1ccc(C2CC(c3cccs3)=NN2C(=O)CCl)cc1 (centres undefined)	87.4*	3.7	0.8	4.3	7.0	14.1	96.5*
O=C1CC(O)(C(F)F)Oc2ccc3ccccc3c21 (centres undefined)	51.0*	4.8	0.4	-0.7	-0.4	-4.5	44.0*
Cc1ccc(NC(=O)CSc2nnc(C)c(=O)n2N)cc1Cl	19.5	0.7	4.4	2.2	1.7	-0.4	·
O=C(N=Nc1c(O)[nH]c2ccc([N+](=O)[O-])cc12)c1ccccc1Cl	45.0*	-1.9	-3.7	2.1	-1.1	-4.5	18.1
O=C(NNC1CC(=O)N(c2ccccc2)C1=O)c1ccc(COc2ccccc2Cl)o1 (centres undefined)	-0.3	-2.7	-1.0	1.7	-3.6	-0.4	·
COCc1cc(C)nc(SCC(=O)c2ccc(O)c(O)c2)c1C#N	47.6*	-1.6	-2.7	-6.1	0.3	-15.3	14.3
O=C(CN1CCN(c2cccc(Cl)c2)CC1)N1CCCC1	-1.1	5.2	-4.4	-0.2	-2.1	-6.2	·
CCc1cccc(NC(=O)CSC2=NS(=O)(=O)c3ccccc32)c1	54.6*	-3.8	1.0	-0.6	8.7	-1.6	1.4
Cc1c(C#N)c(NC(=O)CCl)n(Cc2ccc(F)cc2)c1C	80.8*	-3.1	-3.1	1.7	1.1	5.4	95.5*
SMILES	GSTO1 inh	Fam108B inh	LYPLA2 counter	LYPLA1 inh	PAD4 inh	PME-1 inh	GSTO1 inh conf	others
O=C1Nc2ccccc2N2CCCC12 (centres undefined)	68.7*	2.9	-1.6	2.8	-11.9	2.3	77.2*
CCOc1cccc(/C=C/c2ccc3cccc(O)c3n2)c1OC	15.0	-7.0	-8.3	-5.2	-1.3	-5.9	·
Brc1cc2c(cc1-c1nc3ccccc3s1)OCO2	-6.9	-1.0	18.9	-5.4	1.8	-0.3	·
COc1cccc(Cn2c(N)c(C#N)c3nc4ccccc4nc32)c1OC	40.8*	-2.2	0.7	-3.7	-12.1	-1.9	-2.3
Cc1ccc(C(=O)NCc2ccncc2)cc1S(=O)(=O)N1CCCCC1	4.1	4.3	1.7	-3.0	1.6	1.8	·
CCCC(=O)N(Cc1cc(=O)[nH]c2ccccc12)c1ccccc1OC	-4.3	-1.6	-3.3	-2.3	-6.5	3.2	·
Cc1c(C#N)c(NC(=O)CCl)n(Cc2ccccc2)c1C	86.0*	-5.9	-1.1	-1.9	0.3	-3.5	90.8*
Oc1ccc(/C=N\Nc2cc(N3CCOCC3)nc(N3CCOCC3)n2)c(O)c1	26.3	5.7	2.6	1.1	-1.6	7.3	·
Nc1ccc(-c2cnc(-c3ccc(N)cc3)nc2)cc1	-3.5	-5.9	-1.1	-2.9	-3.6	9.9	·
COc1ccccc1N1CCN(C(=O)c2cccc(C(=O)N3CCN(c4ccccc4OC)CC3)c2)CC1	4.6	-0.9	-1.1	-2.5	-7.7	-3.6	·
Oc1ccc(NCc2cccc(OCc3ccccc3)c2)cc1	81.7*	3.8	5.6	1.1	6.1	21.2	6.1
O=c1c(-c2ccccc2)c(-c2ccccc2)oc2cc(O)cc(O)c12	-10.0	7.6	-6.5	-5.0	-2.9	-3.7	·
O=C1C(NS(=O)(=O)c2cccs2)=C(N2CCN(c3cccc(C(F)(F)F)c3)CC2)C(=O)c2ccccc21	48.2*	8.9	3.3	-0.6	-9.0	21.2	13.7
Nc1c(Cl)ncnc1N/N=C/c1cccc(O)c1	45.1*	2.1	5.6	3.3	-4.2	2.0	9.3
O=C(Nc1ccc2oc(-c3ccccc3)nc2c1)c1ccc2c(c1)OCCO2	-14.4	-26.8	-16.6	-10.4	-7.5	-34.7	·
COc1cc(S(=O)(=O)N(Cc2cccnc2)Cc2ccco2)ccc1-n1cnnn1	39.6*	4.2	0.5	1.6	-3.0	1.3	3.9
Cc1nc2c(C(=O)NCc3ccccc3Cl)c[nH]n2c(=O)c1Cl	-3.1	-0.7	1.8	-1.9	-0.1	13.3	·
